The text below walks through data of PubChem BioAssay AID624483 (NMMLSC, 2012).

The structures appear in SMILES notation. The campaign covered roughly 360,000 compounds. About 11,000 (3.1%) were called active. Roughly 2% stayed inconclusive and do not appear here. This is one part of a sample in which actives are shown more often than they occur. A number with no mark means an inactive call. Rule as the data show it: active = fluorescence intensity above about 16000; inconclusive = no clear call, values can overlap the other calls; inactive = below that.

The assay in a line: counter-screen for toxin protease inhibitors: compound fluorescence, primary screen, artefact control for toxin protease inhibitor project, biochemical, multiplex microsphere, HTS (AID 624483). To be noted: compound autofluorescence counterscreen, microsphere flow cytometry; active compounds read high.
Turning to `Cc1ccc(NC(=O)C2(N3CCC3=O)CCCCC2)cc1`, the fluorescence intensity is 2510.

In the case of `CCOC(=O)C1(C)NC(c2ccco2)C2C(=O)N(c3ccccc3)C(=O)C21` (stereo not drawn), the fluorescence intensity was 4000.

As for `COc1cccc(Cn2cc(/C=N/NC(=O)c3cc(O)cc(O)c3)c3ccccc32)c1`, the fluorescence intensity is 5960.

Take `CC(C)NC(=O)C(=O)NCCN1CCN(S(=O)(=O)c2ccc(Cl)cc2)CC1`: the fluorescence intensity is 10600.

For `Cc1oc(-c2ccccc2F)nc1CS(=O)CC(=O)NCCN1CCCCC1C` (stereo not drawn), the fluorescence intensity is 5840.

As for `CCOc1ccc(N(CC(=O)Nc2cccc(OC)c2)S(C)(=O)=O)cc1`, the fluorescence intensity is 4460.

Turning to `COc1cccc(CNc2nc(NCc3cccs3)nc3ccsc23)c1`, the fluorescence intensity was 3840.

With `CC(=O)NC1CCN(CC(=O)Nc2nccs2)CC1`, the fluorescence intensity was 3460.

For `O=C(Nc1ccc(OCCO)cc1)c1csc([C@H]2C[C@H](O)[C@@H](CO)O2)n1`, the fluorescence intensity was 4100.

For `Cc1ccc(-c2csc(SCC(=O)Nc3cc(C)on3)n2)cc1`, the fluorescence intensity is 17800 (active).

On to `COc1ccc(-n2cnnc2SCC(=O)Nc2cccc(S(N)(=O)=O)c2)cc1`, for which the fluorescence intensity is 5460.

As to `Fc1cnc(N2CCOCC2)nc1NCc1ccccc1`, the fluorescence intensity is 19200 (active).

Regarding `O=S1(=O)C[C@@H](N2CCN(CCO)CC2)[C@H](COCc2ccccc2)N1`, the fluorescence intensity is 4260.

As to `Cn1c(=O)c(=O)n(C)c2cc(S(=O)(=O)NCCc3ccccc3)ccc21`, the fluorescence intensity was 21300 (active).

As for `COC(=O)C1[C@H]2SC(C)(C)C(C(=O)OC)N2C(=O)N1Cc1nc2ccccc2s1` (stereo partly drawn), the fluorescence intensity is 3920.

Regarding `Cc1ccn(-c2cccc(-n3ccc(C)n3)n2)n1`, the fluorescence intensity was 2160.

Consider `O=C(O)CCC(=O)NCc1ccc(C(=O)O)cc1`, for which the fluorescence intensity is 3850.

As for `COc1ccc(-c2cc3nc(C)c(CCC(=O)NC(C)CCc4ccco4)c(C)n3n2)c(OC)c1` (stereo not drawn), the fluorescence intensity was 3850.

As for `CCCN1Cc2cccc(C(=O)Nc3ccc(S(=O)(=O)N4CCCCCC4)cc3)c2C1=O`, the fluorescence intensity was 10600.

For the compound `CC1(Oc2cccc(F)c2)CCN(Cc2ccccc2OC(F)F)C1` (stereo not drawn), the fluorescence intensity was 4130.

In the case of `C/C(CCc1ccccc1)=N\NC(=O)c1ccc(CN2CCOCC2)cc1`, the fluorescence intensity is 2210.

As to `O=C(O)c1ccc(N/N=C/c2cn(-c3ccccc3)nc2-c2cccs2)cc1`, the fluorescence intensity was 3970.

Consider `Brc1ccc(C2CC(c3ccccc3)=Nc3ccccc3N2)cc1` (stereo not drawn), for which the fluorescence intensity was 2950.

For the compound `CC=CCn1c(SCCCc2ccccc2)nc2c1c(=O)[nH]c(=O)n2C`, the fluorescence intensity is 3020.

In the case of `O=C1CCc2cc(S(=O)(=O)N3CCC(C(=O)NCc4ccccc4Cl)CC3)ccc2N1`, the fluorescence intensity is 5010.

Consider `COc1c(C)cc(C(O)c2ncc(-c3cccc(C(F)(F)F)c3)[nH]2)cc1C` (stereo not drawn), for which the fluorescence intensity was 2880.

`COc1ccc(C(=O)CC2C(=O)N(C)C(=O)N(C)C2=O)cc1`: the fluorescence intensity was 3490.

As to `Cc1ccc(N(Cc2cc(=O)[nH]c3ccccc23)C(=O)CCl)cc1`, the fluorescence intensity is 3750.

`CCc1nc2ccc(C(=O)N3CCN(S(=O)(=O)CC)CC3)cn2c1N(C=O)CCC(C)C`: the fluorescence intensity is 3570.

Take `C=CCc1ccc(OCCOc2cccc(/C=N/n3cnnc3)c2)c(OC)c1`: the fluorescence intensity was 2600.

In the case of `CCNC(=S)N1CCN(C(=O)c2ccco2)CC1`, the fluorescence intensity was 21900 (active).

Take `CCOC(=O)C1CCN(c2ncnc3c2c(-c2ccccc2)cn3-c2ccc(C)cc2)CC1`: the fluorescence intensity is 3930.

Take `CCOc1ccc(CCN2C(=O)C(=O)N([C@@H](CC(C)C)CN3CCC[C@H]3CN3C(=O)C(=O)NC[C@@H]3Cc3ccccc3)C[C@@H]2CC(C)C)cc1`: the fluorescence intensity is 4830.

Regarding `CCC1=[N+]([O-])C(C)(/C(C)=N\O)N(O)C1(C)C` (stereo not drawn), the fluorescence intensity was 9530.

With `Cn1c(Nc2ccc(F)cc2)nc2cc(-c3ccsc3)sc2c1=O`, the fluorescence intensity is 3640.

`c1ccc(CSc2nnc(-c3ccco3)c(-c3ccco3)n2)cc1`: the fluorescence intensity was 20900 (active).

For `O=C(NC1CCCC1)C1c2ccccc2OCC(=O)N1Cc1ccccc1` (stereo not drawn), the fluorescence intensity is 5910.

For the compound `O=C1c2ccccc2C(c2nc3ccccc3[nH]2)N1c1ccccc1` (stereo not drawn), the fluorescence intensity was 6040.

`COc1ccc(NC(=O)c2sc(=O)n(Cc3ccc(S(=O)(=O)N(C)C)cc3)c2C)cc1`: the fluorescence intensity was 5230.

For the compound `O=C(CN1CCOCC1)Nc1ccccc1`, the fluorescence intensity is 4280.

With `Cc1ccc(F)cc1NC(=O)c1cccc(N(C)C)c1`, the fluorescence intensity is 23300 (active).

As for `CC1CCCCC1NC(=O)CCS(=O)(=O)c1cccc2nonc12` (stereo not drawn), the fluorescence intensity is 4530.

`CCNc1nc(NC(C)C)nc(OCCOC(=O)c2ccccc2)n1`: the fluorescence intensity was 22900 (active).

As for `CCOC(=O)C1=C(CN2CCc3ccccc32)NC(=O)NC1c1cc(C)ccc1C` (stereo not drawn), the fluorescence intensity is 23800 (active).

In the case of `Cn1c(-c2ccc(F)cc2)cnc1SCC(=O)NCc1ccco1`, the fluorescence intensity is 9840.

On to `COc1ccc(C(O)c2nc(-c3ccc(OC)nc3)cs2)cc1` (stereo not drawn), for which the fluorescence intensity was 3040.

Consider `CC1(C)Cc2ccccc2-c2[nH]c(=S)[nH]c(=O)c21`, for which the fluorescence intensity is 4400.

On to `O=C(CSc1nc2ccccc2o1)N1CCN(c2ccc(Cl)cc2)CC1`, for which the fluorescence intensity was 6400.
